Experimental data from PubChem BioAssay AID686978 (National Center for Advancing Translational Sciences (NCATS), 2013).
Among all 420,000 compounds or so, about 64,000 (15%) were called active. About 27% were inconclusive and are not listed. Calls follow the shape of the dose curve; as a rule, active = well fitted inhibition curve with a large enough effect; inconclusive = small, poorly fitted or top-dose-only effect; inactive = flat fitted curve, though single readings scatter. A selection follows. Where a call stands in place of a potency, no number is given.

Assay: qHTS for Inhibitors of human tyrosyl-DNA phosphodiesterase 1 (TDP1): qHTS in cells in absence of CPT; also: nearly all actives have a fitted effect of over 55% in size
Conditions: DT40 Tdp1-/- hTDP1 cells, no CPT, ATP luminescence, 48 h; activity change, negative = growth inhibition: at 46.2 µM (top of the series)
How it was run: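 Readout: luminescence from CellTiter-Glo after 30 min in the dark at RT. Cells: DT40 Tdp1-/- with stable hTDP1, 400/well. Exposure: compounds alone, ≥48 hr, 37 °C.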
Potency is read from the fitted curve at half-maximal effect.

| SMILES | Potency |
| --- | --- |
| C=CCNC(=O)COC(=O)CNC(=O)c1cc(Cl)cc([N+](=O)[O-])c1 | inactive |
| Cc1cccc(-n2c(O)c(C=Nc3ccccc3N)c(=O)[nH]c2=O)c1 | inactive |
| O=C(NCc1ccco1)C1CCCN(S(=O)(=O)c2cnc[nH]2)C1 (stereo unspecified) | inactive |
| CC(=O)c1ccc2c(c1)c1ccccc1n2CC(C)C | inactive |
| COc1ccc(CCNC(=O)c2c3c(nc4ccccc24)C(=O)N(C2CCCCC2)C3)cc1OC | 23.1 µM (active) |
| NC(=O)N/N=C\c1cccs1 | inactive |
| COc1cc([N+](=O)[O-])ccc1NC(=O)CN1CCCC1 | inactive |
| C/C(N)=C(/C#N)C(=O)COC(=O)C1CCN(C(=O)c2ccc(Cl)cc2)CC1 | inactive |
| COC(=O)c1cc(NC(=O)CC2C(=O)NCCN2C(=O)c2ccc(F)cc2)cc(C(=O)OC)c1 (stereo unspecified) | inactive |
| CCC(c1nnnn1Cc1ccco1)N(Cc1cc2cc(OC)ccc2[nH]c1=O)C1CCCCC1 (stereo unspecified) | 23.1 µM (active) |
| CN1C[C@@H](CO)O[C@@H](n2cnc3c(N4CCN(CCO)CC4)ncnc32)C1 | inactive |
| O=C(ON=C1CCN(S(=O)(=O)c2ccccc2)CC1)c1ccc(Cl)cc1 | inactive |
| CCN(c1ccccc1)S(=O)(=O)c1cccc(C(=O)NCc2ccccc2CN2CCOCC2)c1 | 18.4 µM (active) |
| CCCCn1nnnc1C(c1cccc(OC)c1OC)N1CCN(C/C=C/c2ccccc2)CC1 (stereo unspecified) | 20.6 µM (active) |
| Cc1ccccc1NC(=O)c1ccccc1NS(=O)(=O)c1cccc2cccnc12 | inactive |
| COc1ccc(Cl)cc1C(=O)NCC#N | inactive |
| CCn1c(SCC(=O)NCC2CCCO2)nc2cc(S(=O)(=O)N3CCCCC3)ccc21 (stereo unspecified) | inactive |
| OCCC1CN(Cc2ccc3nsnc3c2)CCN1C1CCCC1 (stereo unspecified) | inactive |
| Cc1oc(-c2ccccc2F)nc1CS(=O)(=O)CC(=O)NCCCN(C)C1CCCCC1 | inactive |
| CC(=O)N1C(=O)/C(=C2\SC(=S)N(NC(=O)c3ccc(O)cc3)C2=O)c2ccccc21 | inactive |
| O=C(OCC(=O)N1CCCCCC1)c1cnc(Cl)c(Cl)c1 | inactive |
| Cc1cc(S(=O)(=O)N2CCOCC2)ccc1OCC(=O)Nc1cccc(C(F)(F)F)c1 | inactive |
| O=C(c1cc2cc(F)ccc2[nH]1)N1CCN(c2ccc(F)cc2)CC1 | inactive |
| COc1ccc(-c2nc3cnccn3c2NC(C)(C)CC(C)(C)C)cc1O | 18.4 µM (active) |
| Cc1ccc(N)cc1-n1c(C)ccc1C | inactive |
| COc1ccc(NC(=O)C(=O)NCc2ccco2)cc1 | inactive |

| SMILES | Potency |
| --- | --- |
| Cc1cc(NC(=O)CSC2=NS(=O)(=O)c3cc(Cl)ccc3N2)no1 | inactive |
| O=c1c2ccccc2nc2n1C1(CCCCC1)Cc1ccccc1-2 | 16.4 µM (active) |
| COC(=O)CN1C(=O)N/C(=C/c2ccc(OC)c(C)c2OC)C1=O | inactive |
| Cc1cccc(N(CC(=O)N2CCCC2)S(C)(=O)=O)c1C | inactive |
| Cc1ccc(CCNC(=O)c2ccc(CS(=O)(=O)Cc3cccc(C)c3)o2)cc1 | 18.4 µM (active) |
| COc1ccc(NC(=O)c2sc(N)nc2-c2ccccc2)cc1 | inactive |
| COc1ccccc1CNc1ncncc1-c1cccc(NS(C)(=O)=O)c1 | inactive |
| COCCNC(=O)CSc1nc(N)c(NC(=O)c2ccco2)c(=O)[nH]1 | inactive |
| CSc1ncnc2c1ncn2CCCNCc1ccco1 | inactive |
| O=C(O)[C@@H]1CCCN1c1ncnc2sc3c(c12)CCC3 | inactive |
| O=C1c2ccccc2C(=O)N1Cc1cc(-c2ccccc2Cl)no1 | inactive |
| CCc1ccccc1NC(=O)CSc1nnc(CCNC(=O)OC(C)(C)C)o1 | inactive |
| O=C(NC(=O)c1ccccc1)NC(=O)c1ccccc1 | inactive |
| Cc1oc2ccc(O)c(CN3CCCCC3)c2c1C(=O)Nc1cccc(C(F)(F)F)c1 | 23.1 µM (active) |
| CCOc1cc(CN2CCN(C(=O)CC(C)C)CC2)ccc1OC | inactive |
| Cc1ccccc1-c1nc(NC(C)C)nc2cc(-c3ccccc3)sc12 | 20.6 µM (active) |
| CSc1sc(C(=O)NC(=O)NCc2cccnc2)c(C)c1-c1ccon1 | inactive |
| O=C(COC(=O)Cc1ccc(Br)cc1)Nc1c(F)c(F)c(F)c(F)c1F | inactive |
| S=C(NN=Cc1ccccn1)Nc1ccccn1 | 1.46 µM (active) |
| CN(C)CCCOc1ccc(-c2ccc3nccn3c2)cn1 | inactive |
| O=C(OCc1cc2ccccc2[nH]c1=O)c1cccnc1 | inactive |
| CCCNC(=S)NC1CC2CCCC(C1)N2CC(C)C (stereo unspecified) | inactive |
| O=C(Nc1cccc(NC(=O)c2cccc(F)c2)c1)c1ccccc1 | inactive |
| c1ccc(Cc2cc[n+](Cc3ccccc3)cc2)cc1 | 20.6 µM (active) |
| CCOC(=O)N1CCN(Cc2nc(N)nc(Nc3ccc(C)cc3)n2)CC1 | inactive |
| COc1ccc(S(=O)(=O)NCCCc2ccccc2)cc1 | inactive |

| SMILES | Potency |
| --- | --- |
| CN(CC(=O)Nc1ccccc1F)CC(=O)Nc1ccccc1Br | inactive |
| Cc1ccc(-c2cc(=O)c3ccc(Cl)cc3[nH]2)cc1 | inactive |
| Cc1cccc(C)c1NC(=O)COC(=O)c1ccccc1O | inactive |
| CCOc1ccc(OCC(=O)Nc2c3c(nn2C(C)(C)C)CS(=O)(=O)C3)cc1 | inactive |
| CC(C)n1c(SCC(=O)Nc2ccccc2N2CCCCC2)nc2c1c(=O)n(C)c(=O)n2C | 23.1 µM (active) |
| O=C(Nc1ccccc1Cl)Nc1cccc2cccnc12 | inactive |
| CCCCN1C(=O)CCC(C(=O)O)C1c1ccc(OC)cc1 (stereo unspecified) | inactive |
| O=C1[C@H]2[C@@H](c3ccc(C(F)(F)F)cc3)N[C@]3(CCCN(Cc4ccc(Cl)cc4)C3=O)[C@H]2C(=O)N1Cc1ccccc1 | 20.6 µM (active) |
| COCC(=O)N(C)C[C@H]1Oc2cc(Br)ccc2S(=O)(=O)N([C@H](C)CO)C[C@H]1C | inactive |
| CCc1ccc(NC(=O)Cn2nnc(C(=O)NCc3ccc(OC)cc3)c2N)cc1 | inactive |
| CC1CSc2nnc(CCc3ccccc3)n21 (stereo unspecified) | inactive |
| COc1ccc2nc(Nc3nc(-c4cc5ccccc5oc4=O)cs3)sc2c1 | 11.6 µM (active) |
| CN1CCc2nc(SC(C(=O)O)c3ccccc3)c(C#N)c(-c3cccs3)c2C1 (stereo unspecified) | inactive |
| Cc1ccc(S(=O)(=O)NCC(=O)Nc2ccc3c(c2)OCCO3)cc1 | inactive |
| O=C(/C=C\NCC(=O)c1ccccc1)c1ccccc1 | inactive |
| Cc1ccc(SCCC(=O)NCc2ccccn2)cc1 | inactive |
| Cc1ccc2c(c1)c1ncn(Cc3ccc(F)cc3)c(=O)c1n2C | inactive |
| Cc1cccc(C(=O)Nc2ccc(C(=O)/C=C/c3cccs3)cc2)c1 | 16.4 µM (active) |
| O=C(c1ccc2c(c1)OCO2)N1CCN(C(=O)c2ccco2)CC1 | inactive |
| COC(=O)Cc1ccc(NC(=S)NCc2ccccc2)cc1 | inactive |
| O=C(c1cccs1)N(C(=O)c1cccs1)c1ccccn1 | inactive |
| COc1ccccc1OCCNC(=O)c1cc([N+](=O)[O-])cc([N+](=O)[O-])c1 | inactive |
| COCCCNC(=O)COc1cc(C)c(Cl)c(C)c1 | inactive |
| COc1ccc(C2CC(=O)NC(=O)C2)cc1 | inactive |
| Cc1cc(=O)oc2c3c(cc(OCC(=O)NCCC(=O)N[C@@H](C)C(=O)O)c12)OC(C)(C)CC3 | inactive |
| Cc1nc(C(F)(F)F)ccc1C(=O)N1CCC1(C)C(=O)NS(=O)(=O)c1ccccc1 (stereo unspecified) | inactive |

| SMILES | Potency |
| --- | --- |
| O=S(=O)(Oc1ccccc1C(=S)N1CCOCC1)c1ccc(Cl)cc1 | inactive |
| COc1ccc(N2CCN(C(=O)c3ccc4c(Cl)c5c(nc4c3)CCCC5)CC2)cc1 | 20.6 µM (active) |
| C[C@H](NC(=O)c1ccccc1)C(=O)OCC(=O)c1c[nH]c2ccccc12 | inactive |
| COc1cccc(CNC(=O)c2nnn(CC(=O)Nc3cc(C)ccc3C)c2N)c1 | inactive |
| COC(=O)[C@H](C(C)C)n1c(C)c(C(C)=O)c(C(C)=O)c1C | inactive |
| O=C(O)CSCNC(=O)CC12CC3CC(CC(C3)C1)C2 | inactive |
| COc1ccc(-c2cn3nc(N4CCC(C(=O)Nc5cccc(C)c5C)CC4)sc3n2)cc1 | 11.6 µM (active) |
| CN1CCN(c2ccncc2S(=O)(=O)N2CCCC2)CC1 | inactive |
| CC(C)(C)c1ccc(C(=O)NCCC(=O)NCc2ccco2)cc1 | inactive |
| CC1(C)C(=O)C2(CCCCC2)C(=O)OC1c1cccs1 (stereo unspecified) | inactive |
| Cn1c(=O)c2c(nc(NCc3ccccc3)n2CC(N)=O)n(C)c1=O | inactive |
| O=C(CSc1n[nH]c(-c2ccccc2)n1)N1CCCCC1 | inactive |
| Cc1ccc(Oc2ccc3c(c2)C(=O)N(c2cccc4cccnc24)C3=O)cc1 | inactive |
| Cc1cc(Cl)ccc1C(=O)C1CCCN(C(=O)c2ccc3c(c2)OCO3)C1 (stereo unspecified) | 8.2 µM (active) |
| CCC(c1nnnn1Cc1ccco1)N(CCc1ccccc1)Cc1cc2ccc(OC)cc2[nH]c1=O (stereo unspecified) | 29.1 µM (active) |
| CO[C@H]1[C@H](NC(=O)C(C)C)c2ccccc2C12CCN(Cc1cnc(N(C)C)s1)CC2 | inactive |
| O=C1C(Cl)=C(Oc2ccccc2)C(=O)c2ccccc21 | 0.259 µM (active) |
| CCN(CC)CCN1C(=O)C(=O)/C(=C(/O)c2ccccc2)C1c1ccccc1F (stereo unspecified) | inactive |
| CCOc1cc(/C=N/O)ccc1OCc1ccccc1F | inactive |
| CCc1noc(C)c1C(=O)N1CCCSC1=Nc1ccccc1OC | inactive |
| O=C(Nc1ccccc1C(=O)N1CCOCC1)C1CCC(=O)N1C1CCCC1 (stereo unspecified) | inactive |
| COC(=O)[C@@]1(Cc2ccc(F)cc2)[C@H]2c3cc(C(=O)N4CCCC4)n(Cc4ccc(OC(F)(F)F)cc4)c3C[C@H]2CN1C(=O)c1ccccc1 | 18.4 µM (active) |
| CCOC(=O)c1cnc2sccn2c1=O | inactive |
